RE007 growth inh: less growth of the S. pombe RE007 Vpr strain. S. pombe RE007 Vpr strain, BacTiter-Glo ATP luminescence, 24 h. hit rate 0.21% among 360,000. Potency, µM (doses to about 92.2 µM), hits mostly inhibitors. AID 651644; active means well fitted falling curve with a large enough effect; inconclusive means small, poorly fitted or top-dose-only effect; inactive means no such curve, though single readings can be large or run the other way; further: nearly all actives have a fitted effect of over 50% in size
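Fission yeast strain RE007, carrying one chromosomally integrated HIV-1 vpr copy, was seeded at OD 0.01 in PMG+AL medium with 23 nL pinned compound. After 24 h at 30 °C and 99% humidity, viability was read by BacTiter-Glo luminescence.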
Vaccinia Venus: vaccinia inhibition (Venus reporter). Vaccinia virus Venus reporter expression, fluorescence. Potency, µM (series often up to 36.5 µM), actives largely listed as inhibitors. hit rate 0.46% among 330,000. AID 720580; calls by dose curve; tested in A549 cells; further: nearly all actives have a fitted effect of over 30% in size
Vaccinia mCherry: vaccinia inhibition (mCherry reporter). Vaccinia virus mCherry reporter infection, fluorescence. Potency, µM (series often up to 36.5 µM), actives largely listed as inhibitors. hit rate 0.63% among 310,000; calls by dose curve; tested in A549 cells; further: nearly all actives have a fitted effect of over 35% in size
TbPYK inhibitor: inhibitors of Trypanosoma brucei pyruvate kinase; Q57TT1; TbPYK enzyme, Kinase-Glo Plus ATP luminescence, 45 min; Potency, µM (doses to about 76.8 µM), actives largely listed as inhibitors; hit rate 0.12% among 410,000; AID 624173; further: nearly all actives have a fitted effect of over 50% in size
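ADP (130 uM final) triggers the TbPYK reaction after compound addition; incubation is 45 min at room temperature. Kinase-Glo Plus is then added and luminescence imaged. Normalized data are fitted to concentration-effect curves.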
AMA1 RON2 block: disrupts binding of P. falciparum AMA1 to RON2. AlphaScreen AMA1-biotinylated RON2 peptide binding. Potency, µM (titrated, usually from 58.2 µM), hits mostly inhibitors. hit rate 0.2% among 360,000. AID 720542; further: nearly all actives have a fitted effect of over 45% in size
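AMA1 (3D7) with his tag at 25 nM final met compounds first, then biotinylated RON2 peptide at 25 nM; detection used donor plus acceptor beads, 10 µg/mL apiece, read by AlphaScreen after 30 min at room temperature.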
LmPK inhibitor: inhibitors of Leishmania mexicana pyruvate kinase; hit rate 0.37% among 290,000; Potency, µM (top dose mostly 57.5 µM), usual class: inhibitors; Q27686; purified LmPK, Kinase-Glo ATP luminescence, 1 h; AID 1721
Target sequence (Q27686 whole entry, looked up): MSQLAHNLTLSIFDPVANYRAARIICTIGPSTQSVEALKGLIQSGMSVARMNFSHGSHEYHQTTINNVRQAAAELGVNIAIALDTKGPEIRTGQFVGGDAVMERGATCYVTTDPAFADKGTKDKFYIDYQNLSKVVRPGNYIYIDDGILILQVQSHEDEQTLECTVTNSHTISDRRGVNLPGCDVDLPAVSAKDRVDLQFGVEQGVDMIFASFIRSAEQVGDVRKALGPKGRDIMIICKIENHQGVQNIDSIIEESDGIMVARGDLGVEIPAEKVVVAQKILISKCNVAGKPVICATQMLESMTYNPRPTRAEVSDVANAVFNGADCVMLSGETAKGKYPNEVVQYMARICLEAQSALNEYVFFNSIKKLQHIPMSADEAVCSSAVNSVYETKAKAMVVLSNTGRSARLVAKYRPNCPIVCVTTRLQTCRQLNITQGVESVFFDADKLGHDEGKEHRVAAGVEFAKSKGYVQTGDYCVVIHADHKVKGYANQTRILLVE
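Purified LmPK (0.1 nM) with 0.5 mM PEP and 0.1 mM ADP in imidazole buffer pH 7.2 with MgCl2/KCl, 1 h at room temperature. ATP formed was read by luciferase luminescence and normalized to no-enzyme and uninhibited controls.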
A number is an active result; – = inactive; ? = inconclusive; · = not tested or not shown; ! = not confirmed by another sample; [ ] = another dose, or the depositor's remark. Most compounds without a hit are left out; they make up all but 1.3% or so of the library. Unless noted, the call rests on the fitted dose curve; in most records, active means well fitted curve in the direction sought with a large enough effect; inconclusive means small, poorly fitted or top-dose-only effect, or another doubt; inactive means no such curve, though single readings can be large; an effect the other way counts as inactive or inconclusive.

SMILES	RE007 growth inh	Vaccinia Venus	Vaccinia mCherry	TbPYK inhibitor	AMA1 RON2 block	LmPK inhibitor
c1ccc(Nc2nc3ccccc3o2)cc1	?	–	–	–	–	16µM
O=C(c1ccc(Cl)cc1)c1c[nH]c(C(=O)NNc2cccc(Cl)n2)c1	–	11µM	?	–	–	–
Cc1cc(C(=O)N/N=C/c2cc(Br)ccc2OC(=O)c2ccccc2)n[nH]1	–	?	·	–	–	–
CCOC(=O)Cn1c(=O)n(C2CCCCC2)c2nc(-c3ccc(OCC)cc3)nc(C(N)=O)c21	·	–	–	–	·	·
COc1ccc(N=Cc2c(O)c3ccccc3oc2=O)cc1	–	·	·	–	–	15.8µM
NS(=O)(=O)c1ccc(N2N=C(c3ccccc3)CC2c2cccc(F)c2)cc1 (centres undefined)	–	–	–	–	–	–
NC(=O)c1ccc(NC(=O)C#Cc2ccccc2)cc1	–	–	7.1µM	–	–	–
O=C(Oc1c(CN2CCOCC2)cc(Cl)c2cccnc12)c1ccccc1F	?	10µM	7.9µM	–	–	–
CSc1nc(C(=O)NCc2nc(-c3cccc(NC(=O)c4ccc(C)s4)c3)oc2C)cs1	·	–	–	·	·	·
NNC(=O)c1sc2nc(N3CCOCC3)c3c(c2c1N)CCCC3	–	·	·	–	–	–
N/C(=N\OC(=O)c1ccc2c(c1)OCO2)c1ccc(Cl)cc1	?	–	–	–	–	–
CSc1nnc(CCNC(=O)/C=C/c2cccc(F)c2)n1-c1ccc(F)cc1	·	–	–	·	·	·
Cc1occc1C(=O)Nc1cc(C(C)(C)C)on1	–	·	·	?	–	13µM
CC[N+](C)(C)c1ccc(/C=C/c2ccnc3ccccc23)cc1	·	–	–	·	·	·
CCOc1cc(CNc2ccc(N(C)C)cc2)cc(Br)c1OCC(=O)NC(C)(C)C	?	–	·	–	25.1µM	–
Nc1ccc2c(c1)C(=O)C(=O)c1ccccc1-2	25µM	3.5µM	·	?	–	?
CC1Nc2ncnc(N3CCN(c4ccccc4)CC3)c2N(Cc2ccc(Br)cc2)C1=O (centres undefined)	–	?	7.1µM	–	–	·
CSc1ncccc1C(=O)NCC1Cc2cc(-c3cnccn3)cc(Cl)c2O1 (centres undefined)	·	–	–	·	·	·
O=[N+]([O-])c1ccc(C2CC(c3ccccc3)=Nc3ccccc3S2)cc1 (centres undefined)	·	–	–	–	–	–
CCOc1cc(/C=C/C(=O)c2ccc(O)cc2)ccc1OCC(=O)N(C)C	–	?	?	–	–	–
COc1cc(OC)cc(C(=O)/C=C2\Sc3ccccc3N2C)c1	–	–	–	–	–	–
CC1OC(OC2CC(O)C3(CO)C4C(O)CC5(C)C(C6=CC(=O)OC6)CCC5(O)C4CCC3(O)C2)C(O)C(O)C1O (centres undefined)	–	?	0.0891µM	–	–	·
COc1ccc(C(=O)Nc2ccc3c(c2)nc2n3CCSC2)cc1	–	·	·	–	–	–
Cc1ccc(/C=C/c2nc3ccccc3[nH]2)cc1	·	–	–	?	·	·
COCCn1c(C23CC4CC(CC(C4)C2)C3)n[nH]c1=S	–	–	·	7.94µM	–	–
SMILES	RE007 growth inh	Vaccinia Venus	Vaccinia mCherry	TbPYK inhibitor	AMA1 RON2 block	LmPK inhibitor
CC(=O)c1ccccc1-c1ccc2c(c1)CC(CNC(=O)c1cc(C)on1)O2 (centres undefined)	·	–	–	·	·	·
CCOc1cccc2cc(-c3csc(NC(=O)CCC(=O)NCCN4CCCCC4C)n3)c(=O)oc12 (centres undefined)	–	?	11µM	–	–	–
CCOc1cccc(/C=N/NC(=S)Nc2cc(S(=O)(=O)N3CCOCC3)ccc2N2CCOCC2)c1O	–	?	7.08µM	–	–	–
COc1cc2cccc(OC)c(=O)c2c(O)c1OC	–	–	–	–	–	–
COc1ccc(-n2nc3c(N4CCC(C(=O)NCc5cccc(F)c5)CC4)nnc(C)c3c2C)cc1	·	28µM	?	–	·	·
CC1(C)S[C@@H]2C(C(=O)O)NC(=O)N2C1C(=O)O (some centres undefined)	·	–	–	·	·	·
COCn1c(-c2ccc(OC)cc2)nc2ccccc21	–	–	–	–	–	22µM
COc1cccc(N2CCN(S(=O)(=O)c3ccc(-c4cc(C(F)(F)F)on4)s3)CC2)c1	·	–	–	–	·	·
O=C1C(=O)c2ncccc2-c2cccnc21	·	·	·	–	·	·
O=C1C(Cl)=C(NCc2ccco2)C(=O)c2ccccc21	20µM	?	?	–	–	·
Nc1ccc(-c2nc3ccc(N)cc3s2)cc1	?	–	–	–	–	14.1µM
COc1ccc2ccccc2c1/C=N/NC(=S)Nc1cc(S(=O)(=O)N2CCOCC2)ccc1N1CCOCC1	–	–	–	–	–	–
C[C@H]1[C@@H]2Cc3ccc(O)cc3[C@]1(C)CCN2CCc1ccccc1	·	·	·	–	·	·
Cc1cc(C(=O)N/N=C/c2cc(Br)ccc2OC(=O)c2ccccc2Cl)n[nH]1	–	?	6.31µM	–	–	–
CC1=C([N+](=O)[O-])C(c2ccccc2)C2=C(N1)c1ccccc1C2=O (centres undefined)	–	?	13µM	–	?	–
Fc1ccc(-n2c(Cc3cccs3)n[nH]c2=S)cc1Cl	–	–	?	?	–	–
Cc1cccnc1-c1cccc2c1OC(CNC(=O)C1CCCc3c1[nH]c1ccccc31)C2 (centres undefined)	·	–	–	·	·	·
CCOC(=O)C1=CCN(S(=O)(=O)c2ccc(F)cc2)C1c1ccc(Cl)c(Cl)c1 (centres undefined)	–	13µM	7.9µM	·	–	·
O=C(N[C@@H]1c2ccccc2C2(CCN(Cc3c(O)ccc4ccccc34)CC2)[C@H]1O)c1ccccc1	·	–	–	·	·	·
O=c1c(CO)cc(CO)cc(CO)c1O	–	·	·	–	22µM	–
Nc1ccc(-c2cc(NC=O)c3ncc(-c4cccc(C(F)(F)F)c4)n3c2)cn1	–	11µM	?	–	–	·
COc1c(Cl)cccc1-c1cn2ccccc2n1	?	–[7.34 µM]	–[7.34 µM]	–	–	7.1µM
Cc1nc2cc(NC(=O)[C@@H]3C[C@@H](Sc4ccccn4)CN3C3CCCCCC3)ccc2s1	·	–	–	·	·	·
Cc1cc(C)c2nc(NC(=O)c3ccc([N+](=O)[O-])o3)sc2c1	–	?	10µM	–	–	–
O=C(Nc1nc2c(F)cc(F)cc2s1)c1ccc([N+](=O)[O-])o1	–	10µM	13µM	–	–	–
SMILES	RE007 growth inh	Vaccinia Venus	Vaccinia mCherry	TbPYK inhibitor	AMA1 RON2 block	LmPK inhibitor
Cc1cccc(NC(=O)c2onc3c2CCCC3)c1C	4µM	–	·	–	–	?
CCCNC(=O)c1nnsc1S(=O)c1ccc(Cl)cc1 (centres undefined)	3.55µM	?	?	–	–	–
O=c1[nH]c(=O)n(C2CC(O)C(CO)O2)cc1I (centres undefined)	–	?	5.01µM	–	–	·
Cc1cc(O)c(C(=O)/C=C/c2cccc([N+](=O)[O-])c2)c(=O)o1	–	–	–	–	–	?
CC(C)(C)C(=O)Nc1ccc(C(=O)N/N=C/c2ccccc2OC(=O)c2ccc(Cl)cc2)cc1	–	?	7.94µM	–	–	–
CN(C)c1ccc(CNc2ccc3c(c2)ncn3C)cc1	–	·	·	–	27µM	–

Compound activity from PubChem.
